Percent Effect data for 39 compounds are collected here from ChEMBL document CHEMBL3988442, “University of Dundee, Small-Polar-MMV Screening Library” (2021).

For this assay, the target named is AMP-activated protein kinase, AMPK (Homo sapiens) (UniProt P54646+O43741+P54619+Q9UGJ0+Q9Y478+Q13131+Q9UGI9). Put plainly: AMP-dependent Kinase enzyme assay. An in vitro enzyme assay that detects ADP turnover that is directly proportional to AMPK activity. This uses naive AMPK that is activated during the assay with MK-8722. Format: functional. More on the design: scale not given: direction of the effect not stated beside the values. To be noted: 30 µM.
`CS(=O)(=O)N1CCCC(c2cccc(-c3ccccc3F)n2)C1` (centres undefined): the Percent Effect was determined as 12.2%. `Cc1cc(NC(C)c2nnn[nH]2)n2nc(C)c(C)c2n1` (centres undefined): the Percent Effect stood at 20.6%. With `CNC(=O)c1noc(CN2CC[C@](C)(O)[C@H](C)C2)n1`, the Percent Effect is -4.9%. As to `CCOc1ccc2cc(C(=O)NCCC(=O)N(C)C)[nH]c2c1`, the Percent Effect is -3.77%.

Regarding `CCN(Cc1ccoc1)C(=O)Nc1ccccc1CN1CCOCC1`, the Percent Effect was determined as 4.22%. As to `COC(=O)c1ccc(NC(=O)CCNCc2ccco2)cc1`, the Percent Effect amounted to 2.04%. As to `Cc1nn2cccnc2c1C(=O)NCc1ccccc1OCC1CC1`, the Percent Effect amounted to 2.06%. For the compound `CC(CN1CCOC1=O)NC(=O)c1cccc2cc[nH]c12` (centres undefined), the Percent Effect was 8.07%.

Take `CCN(C)C[C@@H]1CN(C(=O)c2cc(-c3ccc(F)cc3)n[nH]2)C[C@@H]1CO`: the Percent Effect turned out to be 9.6%. Consider `CCCc1nnc(N2CCC(C3CCN(C)CC3)CC2)o1`, for which the Percent Effect was -1.66%. In the case of `O=S(=O)(NCC1(c2cccs2)CCOCC1)c1cccnc1` it was -2.3%. As for `Cc1ccc(OCC(=O)N2CCOCC(O)(CN3CCCC3)C2)cc1C` (centres undefined), the Percent Effect was 8.56%. For the compound `COc1ccc(C(C)NCCc2ccc(NC(C)=O)cc2)c(OC)c1` (centres undefined), the Percent Effect came out at 8.45%.

On to `COc1ccc(CCCN(C)C(=O)c2cc(Cl)c[nH]2)cc1OC`, for which the Percent Effect stood at 7.77%. Turning to `NC(=O)C1CCN(C(=O)NC(Cc2ccccc2)C(F)(F)F)CC1` (centres undefined), the Percent Effect came to 0.0823%. As for `CC(C)Oc1ccccc1CNC(=O)N(C)C(C)CS(C)(=O)=O` (centres undefined), the Percent Effect stood at 9.72%. Turning to `Cn1cc(NC(=O)N2CCCC2c2cccnc2)ccc1=O` (centres undefined), the Percent Effect was determined as 42.2%. On to `CN(Cc1cccc(O)c1)Cc1cnn(C)c1`, for which the Percent Effect was -1.1%. Consider `CN1CCN(c2ccc(F)cc2NC(=O)NCCn2ccnc2)CC1`, for which the Percent Effect stood at 12.1%. For the compound `CC(=O)Nc1ccc(CNC(=O)CNCc2sc(C)nc2C)cc1`, the Percent Effect was found to be 3.71%. In the case of `CC(=O)N1CCC1c1nc(-c2ccc(C)s2)no1` (centres undefined), the Percent Effect worked out at 7.59%.

As to `COc1ccc2c(c1)CCCN(C(=O)NCC1CCCO1)C2` (centres undefined), the Percent Effect stood at 5.17%.

On to `O=C(C1CC(c2ccccc2)=NO1)N1CCCCc2ccccc21` (centres undefined), for which the Percent Effect came to 4.65%.

As to `CN(CCOc1ccccc1F)C1CCOC1=O` (centres undefined), the Percent Effect is -5.42%. In the case of `CCN(CCOC)C(=O)c1ccc2c(c1)nc(N1CC[C@H](O)C1)n2C` it was 3.21%; in that of `O=C1CCC2(CCCN(CCn3cc(Cl)cn3)C2)CN1C1CCCC1` (centres undefined), 14.4%; in that of `COCc1nc(C2CC2)nn1-c1cc(Cl)ccc1OC`, -8.6%. In the case of `NCC(CO)Cc1ccc(OC(F)(F)F)cc1` (centres undefined) it was -4.6%; in that of `CN(C)Cc1cnn(-c2ccccc2C(=O)NCCC2CCCN2C)c1` (centres undefined), 5.44%; in that of `CCc1ccc2nc(C)cc(C(=O)NC3CCCCNC3=O)c2c1` (centres undefined), -6.44%. Consider `CN(Cc1nc2ccccc2[nH]1)C(=O)CN(C)c1ccc(Cl)cn1`, for which the Percent Effect was -0.551%. With `O=C(CCC1CCCC1)N1C[C@H]2CC[C@@H]1CN(Cc1ccncc1)C2`, the Percent Effect came out at 6.08%.

Take `CCn1nc(C)c(C(C)Nc2cc(C3CCNCC3)nc(C)n2)c1C` (centres undefined): the Percent Effect was 0.304%. In the case of `Cc1cnc2c(C(=O)N3CCCC(OCc4ccccn4)C3)cnn2c1` (centres undefined) it was 4.92%; in that of `O=C(Cn1cccnc1=O)NCc1cccnc1OCC(F)(F)F`, 0.146%. On to `O=C(NCc1cccnc1N1CCCCC1)c1ccc2[nH]nnc2c1`, for which the Percent Effect was -9.59%.

In the case of `O=S(=O)(c1cc(F)ccc1N1CC(n2cccn2)C1)C(F)(F)F`, the Percent Effect was 26.5%. In the case of `CCCc1nc(NC2(COC)CCCC2)c2cnn(C)c2n1` it was 7.33%. For the compound `CC(C)c1nn(C)cc1CNCc1cccnc1N(C)C`, the Percent Effect was 0.312%.
